Nrf2 activator – activates Nrf2 signaling. AREc32 ARE-luciferase reporter (MCF7-derived line), luminescence, 24 h. Potency, µM (highest dose often 46.1 µM), without a hit: top-dose activation, hits mostly activators. actives 0.31% (n = 410,000). AID 624171; further: % of control where 0% means no effect; nearly all actives have a fitted effect of over 65% in size
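For detection, Steady-Glo was added and plates sat 30 min at RT; before that, AREc32_Fluc cells grown overnight in OPTI-MEM/5% FBS had been treated with 23 nL compound for 24 hr at 37 deg C.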
TGFb SMAD3 inh – inhibitors of TGF-b signaling | HepG2 CAGA-GFP TGF-b/SMAD3 reporter, GFP fluorescence, 18 h; TGF-beta stimulated, 500 pg/mL final | actives 1.2% (n = 410,000) | AID 588855 | Potency, µM (doses to about 46.1 µM), without a hit: top-dose activity, negative = inhibition, actives largely listed as inhibitors; further: on the % scale 0 is the no-effect control and ±100 the full control effect; nearly all actives have a fitted effect of over 65% in size
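Inhibition of TGF-beta-driven CAGA-GFP reporter expression in HEPG2 cells is measured by cellular GFP fluorescence after 18 h stimulation with 500 pg/mL recombinant TGF-beta in 1% FBS medium at 37 degrees C.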
Nrf2 inh – Nrf2 pathway inhibition; A549 ARE-Fluc reporter, luciferase luminescence, 18-24 h; Potency, µM (highest dose often 46 µM), inactives show at the highest dose activity change, negative = inhibition, most hits filed as inhibitors; actives 2.1% (n = 360,000); AID 504444; further: on the % scale 0 is the no-effect control and ±100 the full control effect; nearly all actives have a fitted effect of over 60% in size
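Concentration-response testing used A549 ARE_Fluc cells at 5000 cells/well. Following an 18-24 h compound incubation, viability was read by fluorescence (Ex 405/Em 525) and luciferase output by luminescence.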
HepG2 tox-1 – counter-screen for TGF-b inhibitors: cytotoxicity in HepG2 cells; Potency, µM (doses to about 46.1 µM), for inactives: at the top dose activity change, negative = cytotoxicity, hits mostly cytotoxic; actives 0.76% (n = 410,000); AID 588856; HepG2 CAGA-GFP viability, ATP luminescence, 18 h
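CellTiter-Glo luminescence gave cytotoxicity after 18 hours at 37 degrees C. The cells were HepG2 CAGA-GFP in 1% FBS DMEM, stimulated with 500 pg/mL TGF-beta after compound addition. %Activity was normalised to no-cell wells (complete cell-killing) and DMSO (no toxicity), and curves were fitted and classified.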
A549 tox – counter-screen for Nrf2 inhibitors: cytotoxicity in A549 cells | A549 ARE-Fluc cells, CellTiter-Fluor viability, 18-24 h | Potency, µM (series often up to 46 µM), for the others: at the top dose activity change, negative = cytotoxicity, actives largely listed as inhibitors | actives 0.16% (n = 390,000) | AID 504648; further: on the % scale 0 is the no-effect control and ±100 the full control effect
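Cytotoxicity counterscreen: CellTiter-Fluor fluorescence was measured in A549 ARE_Fluc cells after 18-24 h of compound exposure in a concentration series. The subsequent BugLite luminescent read reports ARE-luciferase activity.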
TGFb confirm – confirmation of TGF-b signaling inhibitors in HepG2 reporter cells | shares compounds with TGFb SMAD3 inh | AID 720534 | HepG2 CAGA-GFP TGF-b reporter, GFP fluorescence, 18 h; cells stimulated with TGF-beta, 500 pg/mL | Potency, µM (top dose mostly 46.1 µM), without a hit: top-dose activity, negative = inhibition, most hits filed as inhibitors | actives 63% (n = 1,600); further: on the % scale 0 is the no-effect control and ±100 the full control effect; nearly all actives have a fitted effect of over 65% in size
HepG2 tox-2 – HepG2 cytotoxicity, TGF-b inhibitor counterscreen; actives 27% (n = 1,600); shares compounds with TGFb SMAD3 inh; AID 720535; Potency, µM (doses to about 46.1 µM), inactives show top-dose activity, negative = cytotoxicity, hits mostly inhibitors; HepG2 CAGA-GFP viability, ATP luminescence, 18 h; cells stimulated with TGF-beta, 500 pg/mL; further: on the % scale 0 is the no-effect control and ±100 the full control effect; nearly all actives have a fitted effect of over 70% in size
TGFb CCL64 inh – TGF-b inhibition, CCL64 orthogonal assay; shares compounds with TGFb SMAD3 inh; CCL64 CAGA-GFP reporter, TGF-b stimulated, GFP fluorescence, 18 h; Potency, µM (titrated, usually from 46.1 µM), for the others: top-dose activity, negative = inhibition, hits mostly inhibitors; actives 41% (n = 1,600); AID 720536; further: nearly all actives have a fitted effect of over 65% in size
COP TGFb inh – TGF-b inhibition validated with COP promoter. actives 3% (n = 1,600). shares compounds with TGFb SMAD3 inh. AID 720537. Potency, µM (doses to about 46.1 µM), for inactives: top-dose activity, negative = inhibition, actives largely listed as inhibitors. HepG2 COP-GFP TGF-b reporter, GFP fluorescence, 18 h; cells stimulated by added recombinant TGF-beta; further: nearly all actives have a fitted effect of over 70% in size
Numbers without * were called inactive; ? = inconclusive; nt = no result given; [ ] = dose if it differs, or a comment. An excerpt weighted towards active compounds, which were near 3.6% of everything screened. The call rests on the fitted dose curve; in most records, active means well fitted curve in the direction sought with a large enough effect; inconclusive means small, poorly fitted or top-dose-only effect, or another doubt; inactive means no such curve, though single readings can be large; an effect the other way counts as inactive or inconclusive. Potency means the concentration at half of the fitted maximal effect.

SMILES | Nrf2 activator | TGFb SMAD3 inh | Nrf2 inh | HepG2 tox-1 | A549 tox | TGFb confirm | HepG2 tox-2 | TGFb CCL64 inh | COP TGFb inh
Cc1ccc(S(=O)(=O)N(CC(=O)NCc2cccs2)c2ccccc2)cc1 | 4.2% | -2.2% | -12.2% | -12.1% | 6.7% | nt | nt | nt | nt
Cc1ccccc1OCCNC(=O)c1ccccc1Sc1ccccc1C#N | 0.0% | 10µM* | nt | -26.1% | -1.9% | -25.2% | -6.3% | -16.5% | -1.5%
O=C1Cc2c([nH]c3ccc(Br)cc23)-c2ccccc2N1 | -0.4% | 2.82µM* | ? | -9.2% | -19.7% | 0.92µM* | 3.66µM* | 2.91µM* | 27.9%
Cc1c(C#N)c(NC(=O)CCl)n(Cc2ccccc2)c1C | ? | ? | -27.9% | -50.1% | -0.7% | nt | nt | nt | nt
O=C(c1ccco1)N1CCCC(c2nc(-c3ccc(S(=O)(=O)NCc4ccccc4)cc3)no2)C1 (centres undefined) | -0.7% | ? | 10.3µM* | -68.8% | -10.9%[1.84 µM] | 14.6µM* | ? | -22.3% | 40.8%
CCCCC(=O)OC1=C(C(=O)c2ccccc2)N(CC)S(=O)(=O)c2ccccc21 | 0.3% | ? | ? | -42.6% | ? | nt | nt | nt | nt
COc1cccc(CN2CCC2(C)C(=O)Nc2cccc3cccnc23)c1F (centres undefined) | -2.2% | 10µM* | nt | -43.6% | nt | ? | -12.0% | ? | 14.9%
Cc1ccc(-n2c(SCC(N)=O)nc3c(c2=O)C2(CCCC2)Cc2ccccc2-3)cc1 | 5.5% | 8.91µM* | ? | 11.0% | -16.0% | 13µM* | 14.6µM* | ? | 19.0%
CCCCC(=O)NC(c1cccc([N+](=O)[O-])c1)c1ccc2cccnc2c1O (centres undefined) | -3.2% | ? | ? | 9.5% | 1.5% | 10.3µM* | 7.31µM* | ? | 9.6%
COc1ccc(-n2c(CN3CCN(c4ccc(F)cc4)CC3)nc3ccc([N+](=O)[O-])cc3c2=O)c(OC)c1 | 2.7% | 2.7% | -23.9% | -17.9% | 0.8% | nt | nt | nt | nt
Cc1nc2cc(NC(=O)CS(=O)(=O)c3ccccc3)ccc2s1 | 3.5% | 15.9% | ? | -10.9% | 0.6% | nt | nt | nt | nt
O=C(Nc1cccc(S(=O)(=O)NCc2ccco2)c1)c1cccc(Cl)c1 | 10.3% | -10.1% | ? | -24.3% | 15.9% | nt | nt | nt | nt
Clc1ccc(CSc2nnc(-c3ccccn3)n2Cc2cccs2)cc1Cl | -0.8% | 8.91µM* | nt | -8.1% | nt | 14.6µM* | ? | ? | 42.4%
CCOc1ccc(CCNC(=O)C(CC(C)C)N2Cc3ccccc3C2=O)cc1OCC (centres undefined) | -0.9% | -10.6% | ? | -2.1% | -7.7% | nt | nt | nt | nt
Oc1c(C(c2ccccc2Cl)N2CCCC2)ccc2cccnc12 (centres undefined) | 0.4% | 0.447µM* | -63.8% | -63.9% | -7.7% | ? | ? | ? | -19.8%
O=C(C[C@@H]1C[C@@H]2c3cc(NC(=O)C4CCC4)ccc3O[C@@H]2[C@@H](CO)O1)NCc1ccc(Cl)cc1 | -0.5% | 4.3% | nt | -41.1% | nt | nt | nt | nt | nt
CC(NC(=O)CC(c1ccccc1)c1cc(Cl)ccc1O)c1ccccc1 (centres undefined) | 2.6% | 15.8µM* | -24.0% | -1.2% | -11.7% | ? | 23.1µM* | 18.4µM* | 57.1%
Cc1cc(C)c(S(=O)(=O)NCCc2cc3ccc(C)c(C)c3[nH]c2=O)c(C)c1 | -1.2% | ? | ? | 3.4% | -5.0% | nt | nt | nt | nt
COc1ccc(NC(=O)CSc2ccc(NC(C)=O)cc2)cc1S(=O)(=O)N1CCOCC1 | -0.2% | 17.5% | 1.0% | -2.8% | 3.8% | nt | nt | nt | nt
Cc1ccc(-c2nc3ccc(Br)cn3c2Cc2cccc(F)c2)cc1 | 3.5% | 11.2µM* | nt | -10.8% | nt | ? | -15.8% | ? | -1.6%
CCC(=O)NCCN1CCN(C(=O)CC)CC1 | -0.7% | 2.2% | 6.7% | -3.0% | -4.9% | nt | nt | nt | nt
CCO[C@H]1OC(C(=O)Nc2ccccc2)=C[C@@H](c2ccc(C(F)(F)F)cc2)[C@@H]1CCCO | -0.4% | 14.1µM* | -7.7% | -19.4% | -12.7% | ? | -29.4% | ? | 25.0%
COc1ccc(Nc2nnc(-c3ccc(N4CCOCC4)c([N+](=O)[O-])c3)c3ccccc23)cc1 | 0.4% | ? | -2.2% | 3.6% | -0.4% | 4.11µM* | 1.8% | ? | 22.8%
S=C(Nc1ccc(Br)cc1)NC1CCCCC1 | 2.0% | 10µM* | 0.1% | -44.5% | 2.0% | ? | ? | ? | 10.5%
O=C(c1ccoc1)N1CCN(c2cc(-c3ccccc3)nc3cc(-c4ccccc4)nn23)CC1 | -4.7% | ? | nt | -36.6% | nt | nt | nt | nt | nt
Cc1ccc2nc(-c3ccccc3)c(Cc3cccc(F)c3)n2c1 | 10.7% | nt | nt | nt | nt | nt | nt | nt | nt
O=C(COc1ccccc1)Nc1cc(C(F)(F)F)ccc1N1CCCC1 | 3.3% | ? | ? | -2.4% | -10.5% | nt | nt | nt | nt
COCC1CCCCN1C(=O)c1cc(COc2ccc3ncccc3c2)on1 (centres undefined) | 0.2% | 32.4% | ? | 10.1% | -6.6% | nt | nt | nt | nt
OCC1(Cc2ccccc2)CCN(C2CCN(c3ccccc3F)CC2)CC1 | -0.2% | -20.3% | 11.1% | 9.9% | -2.4% | nt | nt | nt | nt
COc1ccc(NC(=O)/C=C/c2ccc(S(=O)(=O)N3CCOCC3)cc2)cc1 | 0.2% | 0.0% | -1.5% | -12.8% | -1.8% | nt | nt | nt | nt
